These results are taken from PubChem BioAssay (NCI).

Where “and” joins values, the source holds several entries; their conditions need not be identical. Identical values can stand only once. The panel holds about 83,000 compounds, 20% with a hit somewhere; the sample as a whole holds those more often.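 The test compound was applied at a single concentration to cells in 96-well plates for 48 hours, and percent growth was recorded.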 Calls of active or inactive are those of the source.

One experiment has as its system NCI-H226 lung. In words: NCI-60 one-dose screen, 48 h (100 = growth as untreated, 0 = no growth, -100 = all killed). The following applies: 10 µM. The procedure: Growth inhibition of the NCI-H226 human Non-Small Cell Lung tumor cell line is measured as a screen for anti-cancer activity. Cells are grown in 96 well plates and exposed to the test compound for 48 hours. Compounds are tested at a single concentration, which is 10^-5 M for most compounds. The reported endpoint is percent growth (GI% or GIPRCNT), where numbers from 0 - 100% represent growth inhibition, and numbers from -100% - 0 represent cell death. For example, a value of 40 represents 60% growth inhibition. A value of 0 means no net growth occurred over the course of the experiment. A value of -40 indicates 40% of cells at the beginning of the experiment died by the end of the experiment. A value of -100 means all cells are dead at the end of the experiment.
NCI-60 Human Tumor Cell Lines Screen was performed using the standard one-dose NCI protocol, which is described in more detail at https://dtp.cancer.gov/discovery_development/nci-60/default.htm.
Compounds with GIPRCNT values below 10 were considered active. Activity score was based on GIPRCNT using the following formula: […]
Score is 0 for GIPRCNT values of 100 or above, 50 for GIPRCNT values of 0, and 100 for GIPRCNT values of -100.
With `O=C(O)CCCc1ccc(N(CCCl)CCCl)cc1`, the growth is 78.7% (inactive) and 88.2% (inactive).

Staying with this experiment, now noted: 10 µM unless noted.
Turning to `C/C=C(/C)C(=O)O[C@H]1CC[C@@]2(C)[C@@H]3CC[C@H]4[C@]5(O)C[C@H](O)[C@@]6(O)[C@@H](CN7C[C@@H](C)CC[C@H]7[C@@]6(C)O)[C@]5(O)C[C@@]42O[C@@]13O`, the growth is 102% (inactive).

As for `CC(C)c1cccc(C(C)C)c1O`, the growth was 107% (inactive) and 103% (inactive). As to `CCC1(CCSC#N)C(=O)NC(=O)NC1=O`, the growth is 104% (inactive).

Consider `CC1(C)N(Nc2ccccc2)C(=O)C2CCCN21` (stereo not given), for which the growth was 84.6% (inactive).

With `C(=NC1CCCCC1)=NC1CCCCC1`, the growth was 103% (inactive) and 57% (inactive).

For the compound `COC(=O)CCP(CCC(=O)OC)c1ccccc1`, the growth was 104% (inactive). As for `C[C@]12CCc3nc(-c4ccc(O)c(O)c4)sc3C1=CC[C@@H]1[C@@H]2CC[C@]2(C)C(=O)CC[C@@H]12`, the growth is 65% (inactive). As for `Cn1cc(C(=O)C[n+]2ccccc2)c2ccccc21`, the growth is 99.1% (inactive). Regarding `CC1=C(C)C(=O)O[C@@H]([C@](C)(O)[C@]2(O)CC[C@@]3(O)[C@@H]4C[C@H]5O[C@]56CC=CC(=O)[C@]6(C)[C@H]4CC[C@]23C)C1`, the growth was -45.2% (active).

Take `CCCN1C(=O)NC(=O)C(CC)(N2C(=O)c3c(F)c(F)c(F)c(F)c3C2=O)C1=O` (stereo not given): the growth was 27.4% (inactive). For `COc1ccc(CN)cc1OC`, the growth was 113% (inactive) and 105% (inactive). Turning to `O=C(O)c1ccccc1N(CCO)CCCl`, the growth was 102% (inactive). As to `COC(=O)C1=CCCN(C)C1`, the growth is 100% (inactive) and 101% (inactive). As for `N#CC(C#N)=C(C#N)C#N`, the growth is 101% (inactive). On to `COc1ccc2c(c1)c(-c1nc(-c3cn(C)c4ncccc34)cs1)cn2CCCCN1CCOCC1`, for which the growth was 70.1% (inactive). Still for that read-out and setting: for `O=P(O)(Nc1ccccc1)Nc1ccccc1` the value was 102% (inactive). For `COc1ccc(/C=C(/C)[N+](=O)[O-])cc1OC`, the growth was 88.7% (inactive) and 79.2% (inactive).

On to `O=C1NC(=O)C(=C/C=C/c2ccccc2)C(=O)N1`, for which the growth is 62.7% (inactive).

`N#CCc1ccc(CC#N)cc1`: the growth was 90.4% (inactive). For the compound `CCCC1CCCCC12C(=O)NC(=O)NC2=O` (stereo not given), the growth is 91.1% (inactive). As to `N#CC(NC(=O)CCl)=C(Cl)Cl`, the growth is 70.8% (inactive). The same measure, in the same setting: for `Cc1c2ccncc2c(C)c2c1[nH]c1ccccc12` the value was -0.884% (active); for `N#CCCc1ccccc1`, 95.4% (inactive); for `COCC1OC2OC3C(COC)OC(OC4C(COC)OC(OC5C(COC)OC(OC6C(COC)OC(OC7C(COC)OC(OC8C(COC)OC(OC1C(O)C2O)C(O)C8O)C(O)C7O)C(O)C6O)C(O)C5O)C(O)C4O)C(O)C3O` (stereo not given) (tested in a mixture with another compound), 102% (inactive). `COc1c(O)cc2c(c1OC)-c1ccc(SC)c(=O)cc1C(NC(C)=O)CC2` (stereo not given): the growth is 23.1% (inactive). For `Cc1cc(N(CCCl)CCCl)ccc1/C=N\NC(=O)c1cccnc1`, the growth is -36.1% (active) and 11.8% (inactive). Same read-out and setting: then `C[C@]12CCc3sc(Nc4ccc(F)cc4)nc3C1=CC[C@@H]1[C@@H]2CC[C@]2(C)C(=O)CC[C@@H]12`, with 86.7% (inactive).

Regarding `CCC(Br)(CC)C(=O)NC(N)=O`, the growth was 96.4% (inactive). For `c1ccc(CCN2CCCCC2)nc1`, the growth is 101% (inactive).

`C=C[Se]CC(=O)/C=C/c1ccccc1`: the growth was 98% (inactive). Consider `C[C@]12CC[C@H](O)C[C@@H]1CC[C@@H]1[C@@H]2CC[C@]2(C)OC(=O)CC[C@@H]12`, for which the growth was 102% (inactive).

In the case of `CC1(C)CN=C(NN=C(/C=C/c2ccc(C(F)(F)F)cc2)/C=C/c2ccc(C(F)(F)F)cc2)NC1`, the growth was -15.1% (active).

As for `Oc1ccccc1C=NCCN=Cc1ccccc1O.[Fe]`, the growth was 85% (inactive).

As for `Cc1ccc(P(=O)(O)O)cc1`, the growth was 99.2% (inactive).

For the compound `CC12CCC3C4CCC(=O)C=C4CCC3C1CC1CC(=O)OC12` (stereo not given), the growth was 93.7% (inactive). For `CN1C2CCC1[C@@H](COC(=O)c1ccccc1)[C@@H](O)C2` (stereo not given in full), the growth is 99.6% (inactive). Turning to `O=P1(N(CCCl)CCCl)NCCCO1` (stereo not given), the growth was 101% (inactive). With `O=[N+]([O-])c1ccc2scc3c4ccccc4nc-3c2c1`, the growth was -32.4% (active).

The same experiment, now with this note: 75 µM.
Regarding `O=C(O)CCCc1ccc(N(CCCl)CCCl)cc1`, the growth is 61.2% (inactive).
